Test results published in PubChem BioAssay (NCATS).
Inconclusive results are not listed. Entries that show only a call come without a potency. Unmarked numbers belong to inactive results. Active and inactive are the calls of the source. Calls follow the shape of the dose curve; as a rule, active = well fitted inhibition curve with a large enough effect; inconclusive = small, poorly fitted or top-dose-only effect; inactive = no such curve, though single readings can be large or run the other way.

Key:
[1] = test system: Zika virus NS2B-NS3 protease (unlinked complex); experiment: Primary screen GU Rhodamine qHTS for Zika virus inhibitors: Unlinked NS2B-NS3 protease assay (AID 1347159); also: nearly all actives have a fitted effect of over 60% in size
Summary of the method: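 In dose–response format, inhibition of unlinked protease (25 nM) was measured with 1.5 microM bis-peptide Rhodamine110 substrate. Aprotinin served as the intraplate control.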

[2] = test system: Zika virus NS2B-NS3 protease (linked construct); experiment: Primary screen NINDS Rhodamine qHTS for Zika virus inhibitors (AID 1347160); also: nearly all actives have a fitted effect of over 55% in size
Summary of the method: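 Each compound, titrated, sat 15 min with 25 nM linked protease before 1.5 microM Rhodamine110 substrate went in. Fluorescence gain over the next 15 min, in pH 8.0 Tris with Tween 20, gave Hill-fitted curves.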

SMILES | Potency [1] | Potency [2] | activity change, negative = inhibition [1] | activity change, negative = inhibition [2]
COc1ccc2nc(S(=O)(=O)Cc3ncc(C)c(OC)c3C)[nH]c2c1 | inactive | inactive |  | 
CC(C)C[C@H](CC(=O)NO)C(=O)N[C@@H](Cc1ccc2ccccc2c1)C(=O)N[C@@H](C)C(=O)NCCN | inactive | inactive |  | 
CCC(C)C(=O)OC1CC(O)C23C4OCC5(C(O)CC2C1(C)C(O)O4)C3C(=O)CC1(C)C(c2ccoc2)CC2OC215 (stereo unspecified) | inactive | inactive |  | 
Cn1c2ccc(F)cc2c2c(C(=O)N3CCCC3)cn(-c3ccccc3)c(=O)c21 | inactive | inactive |  | 
C=C1CC[C@@H]2[C@@](C)(CO[C@@H]3O[C@H](CO)C(O)[C@H](O)C3O)[C@H](O)CC[C@@]2(C)[C@@H]1CC/C(C)=C/CO (stereo partly specified) | inactive | inactive |  | 
CC(=O)c1ccc2c(c1)C(O)C(C(C)(C)O)O2 (stereo unspecified) | inactive | inactive |  | 
COc1ccc(CCO[C@@H]2CCCC[C@H]2N2CC[C@@H](O)C2)cc1OC | inactive | inactive |  | 
CC(C)=CCC[C@](C)(O[C@@H]1O[C@H](CO)[C@@H](O)[C@H](O)[C@H]1O)[C@H]1CC[C@]2(C)[C@@H]1[C@H](O)CC1[C@@]3(C)CC[C@H](O)C(C)(C)C3[C@@H](O[C@@H]3O[C@H](CO)[C@@H](O)[C@H](O)[C@H]3O[C@@H]3OC[C@@H](O)[C@H](O)[C@H]3O)C[C@]12C (stereo partly specified) | inactive | inactive |  | 
CC(C)C(NC(=O)c1ccc2ccccc2n1)C(=O)NC(CC(=O)O)C(=O)COc1c(F)cccc1F (stereo unspecified) | inactive | inactive |  | 
CCS(=O)(=O)N1CCN(c2ccc(Nc3ncc(C(N)=O)c(NC4CC4)n3)cc2)CC1 | inactive | inactive |  | 
O=C(NCc1cccc(O)c1)Nc1nc(-c2ccncc2)cs1 | inactive | inactive |  | 
C=C1[C@H](OC(C)=O)[C@H]2[C@@H](OC(C)=O)[C@](C)(OC(C)=O)C[C@]2(OC(C)=O)C(=O)[C@H](C)/C=C/C(C)(C)C(=O)[C@H](OC(=O)C(C)C)[C@H]1OC(C)=O | inactive | inactive |  | 
COc1cc(O)cc(C)c1C(=O)O[C@H]1[C@@H](OC(C)=O)[C@H](n2ccc(=O)[nH]c2=O)O[C@@H]1CO | inactive | inactive |  | 
Cc1cc(C)cc(C(=O)NOCCCCCC(=O)NO)c1 | inactive | inactive |  | 
COC1C(CO)OC(n2cnc3c(=O)[nH]cnc32)C1O (stereo unspecified) | inactive | inactive |  | 
C=C(C)C1CCC2(C(=O)O)CCC3(C(=O)O)C(CCC4C5(C)CCC(O)C(C)(C(=O)O)C5CCC43C)C12 (stereo unspecified) | inactive | inactive |  | 
CC1(C)CC2C(C1)C(C)(O)C13CC1(COC3=O)C2O (stereo unspecified) | inactive | inactive |  | 
C/C=C1\[C@H](OC2OC(COC3OC(CO)C(O)C(O)C3O)C(O)C(O)C2O)OC=C(C(=O)OC)[C@H]1CC(=O)OCCc1ccc(O)cc1 (stereo partly specified) | inactive | inactive |  | 
CC(C)(C)NCCCNC(=O)c1cccc(Br)c1 | inactive | inactive |  | 
CCOc1ccc(NC(=S)N2CCC(C(O)(c3ccccc3)c3ccccc3)CC2)cc1 | inactive | inactive |  | 
CC1CC(=O)C2=C(CCC3(O)C(O)c4c(O)cccc4C(=O)C23O)C1 (stereo unspecified) | inactive | inactive |  | 
C=C1C[C@@]23CCC4[C@@](C)(CCC[C@@]4(C)C(=O)OC)C2CC[C@@H]1C3 (stereo partly specified) | inactive | inactive |  | 
COC(=O)c1ccc(OC(CO)C(O)c2ccc(O)c(OC)c2)c(OC)c1 (stereo unspecified) | inactive | inactive |  | 
Cn1cncc1C(N)(c1ccc(Cl)cc1)c1ccc2c(c1)c(-c1cccc(Cl)c1)cc(=O)n2C (stereo unspecified) | inactive | inactive |  | 
C=CC1C(OC2OC(CO)C(O)C(O)C2O)OC=C(C(=O)OC)C1CC(=O)OCC1C(C)C(O)CC1C(CO)COC(=O)CC1C(C(=O)O)=COC(OC2OC(CO)C(O)C(O)C2O)/C1=C\C (stereo unspecified) | inactive | inactive |  | 
C[C@@H]1O[C@@H](O[C@H]2[C@H](OC(=O)[C@]34CCC(C)(C)C[C@H]3C3=CCC5[C@@]6(C)C[C@H](O)[C@H](O[C@@H]7O[C@H](CO)[C@@H](O)[C@H](O)[C@H]7O)[C@@](C)(CO)C6[C@H](O)C[C@@]5(C)[C@]3(C)CC4)OC[C@H](O)[C@@H]2O)[C@H](O)[C@H](O)[C@H]1O[C@@H]1OC[C@@H](O)[C@H](O[C@@H]2OC[C@](O)(CO)[C@H]2O)[C@H]1O (stereo partly specified) |  |  | -1.32% [at 19.1 µM] | 21.5% [at 10.7 µM]
Cc1ccc(NC(=O)C(=O)NC2CC(C)(C)NC(C)(C)C2)cc1 | inactive | inactive |  | 
CC(=O)OC1CC2(C)C3=CCC4(C)C5C(O)C(O)C(C(C)C)C5(C)CCC4(C)C3CCC2C(C)(C)C1OC1OC(CO)C(O)C(O)C1O (stereo unspecified) | inactive | inactive |  | 
